Compound activity from PubChem.
Keap1-Nrf2 PPI = Keap1-Nrf2 protein-protein interaction inhibitors, primary screen, biochemical, fluorescence polarization, single point. inhibition, % at 9.4 µM. Kelch-like ECH-associated protein 1 (Homo sapiens), Q14145. 340,000 compounds, 0.15% hits. AID 504523, 2011. Keap1 Kelch-Nrf2 peptide fluorescence polarization, 1536-well; in the data active = inhibition above about 12%;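 note: human Keap1 Kelch domain with fluorescein labeled Nrf2 9mer peptide probe; 0% = neutral control wells and 100% = peptide positive control; higher means more block of Keap1 binding to Nrf2 peptide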
Target sequence (Q14145 whole entry, looked up, the tested form may be a part): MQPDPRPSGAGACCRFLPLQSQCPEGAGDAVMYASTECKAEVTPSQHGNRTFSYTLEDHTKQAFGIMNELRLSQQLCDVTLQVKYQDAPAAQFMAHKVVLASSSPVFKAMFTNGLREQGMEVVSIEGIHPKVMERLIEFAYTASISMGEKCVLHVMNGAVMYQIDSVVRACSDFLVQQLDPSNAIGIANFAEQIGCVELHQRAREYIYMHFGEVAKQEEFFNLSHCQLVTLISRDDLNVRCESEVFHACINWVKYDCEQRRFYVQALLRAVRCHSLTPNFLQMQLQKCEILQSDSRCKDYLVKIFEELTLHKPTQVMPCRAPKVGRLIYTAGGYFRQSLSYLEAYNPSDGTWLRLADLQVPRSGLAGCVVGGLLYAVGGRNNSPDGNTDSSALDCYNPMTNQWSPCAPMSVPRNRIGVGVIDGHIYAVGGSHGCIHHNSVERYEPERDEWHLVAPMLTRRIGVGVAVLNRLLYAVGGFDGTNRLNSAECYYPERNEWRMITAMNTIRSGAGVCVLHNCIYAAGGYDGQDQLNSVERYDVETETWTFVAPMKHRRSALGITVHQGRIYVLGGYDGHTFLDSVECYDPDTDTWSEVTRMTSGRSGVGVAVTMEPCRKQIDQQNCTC
RTF Ca sens act = cardiac RTF calcium sensitivity activators, primary screen, biochemical, IANBD-TnC fluorescence, EC20 calcium; Troponin I, cardiac muscle (Homo sapiens) + Troponin T, cardiac muscle (Homo sapiens) + …; IANBD-labeled TnC RTF fluorescence at EC20 calcium; 0% EC20 calcium, 100% full calcium; activation, % at 7.2 µM; 340,000 compounds, 0.24% hits; AID 493008, 2010;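 active = activation above the mean over all tested compounds plus 3 SD, cut at about 30% in these data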;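 note: rise in fluorescence read as greater calcium sensitivity of cardiac thin filaments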
C-LANA FP = inhibitors of KSHV C-LANA binding to DNA, primary screen, biochemical, fluorescence polarization, FAM-LBS DNA, MBP-C-LANA, single point. Kaposi's sarcoma herpesvirus LANA C-terminal domain (residues 932-1162) DNA binding. inhibition, % at 9 µM. 340,000 compounds, 0.078% hits;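 active = highest replicate inhibition at or above 60% at 9 µM, even if other replicates fall short; inactive = all replicates below 60% inhibition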;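 note: 0% = neutral control wells and 100% = 4 µM acridine orange control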
E coli Lon inh = inhibitors of E. coli Lon protease, primary screen, biochemical, fluorescence polarization. P0A9M0. purified E. coli Lon protease. inhibition, % at 7.94 µM. 360,000 compounds, 0.42% hits; in the data active = inhibition above about 13%, passing the limit was not always enough;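 note: 0% = enzyme with probe and DMSO and 100% = no enzyme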
RTF Ca sens inh = cardiac RTF calcium sensitivity inhibitors, primary screen, biochemical, IANBD-TnC fluorescence, EC70 calcium | Troponin I, cardiac muscle (Homo sapiens) + Troponin T, cardiac muscle (Homo sapiens) + … | IANBD-labeled cardiac RTF, Ca2+ fluorescence | inhibition, % at 7.15 µM | 340,000 compounds, 0.12% hits | AID 493244, 2011;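 active = inhibition above the mean inhibition of all tested compounds plus 3 SD, cut at about 17% in these data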;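 note: assay run at fixed EC70 calcium of 1.6 mM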
The depositor's hits bear a star; i = inactive; · = not tested or not shown. Only some compounds are listed: those with a hit (about 0.74% of all), similar ones and a draw of the others.

SMILES | Keap1-Nrf2 PPI | RTF Ca sens act | C-LANA FP | E coli Lon inh | RTF Ca sens inh
CC(C)(C)c1ccc(C(=O)NCc2nnc(SCC(=O)NCC3CCCO3)o2)cc1 (configuration not stated) | -3 | -4 | 1 | -10 | -5
CCOC(=O)CN1C(=O)S/C(=C/c2ccc(N3CCCCC3)o2)C1=O | -6 | 70* | -14 | -169 | -48
Cc1ccccc1NC(=O)C1CCN(C2=NS(=O)(=O)c3ccccc32)CC1 | 1 | 8 | 61* | -7 | -5
N#CC1=C(N)OC2=C(CC/C2=C\c2ccccc2Cl)C1c1ccccc1Cl (configuration not stated) | -10 | 38* | 5 | -163 | -37
COc1cccc(/C=C/C(=O)OCC(=O)NC2CCCCCCC2)c1 | 6 | -4 | -1 | -3 | -1
OC(c1ccccc1)(c1nc(-c2cccc3cccnc23)cs1)C(F)(F)F (configuration not stated) | · | · | · | -6 | ·
Cc1cc(N2CCCC2)ccc1/C=C1\NC(=S)N(C)C1=O | -22 | 53* | -16 | -336 | -119
COC(=O)c1c(C)[nH]c(C(=O)OC(C)C(=O)NC2CCCCC2C)c1C (configuration not stated) | · | · | · | -2 | ·
CN(C)c1ccc(C(=O)C=Cc2ccc([N+](=O)[O-])cc2)cc1 | · | · | · | -7 | ·
CCN(CC)c1ccc(/C=C(\C#N)C(=O)c2ccc(Br)cc2)cc1 | -19 | 559* | 6 | i | -488
COc1ccc(-c2csc(NC(=O)CSc3nc(C)cs3)n2)cc1 | 1 | 0 | 6 | 2 | 5
CCOC(=O)C1Nc2ccccc2C2C(O)C(O)CC12 (configuration not stated) | 3 | 80* | 54 | -7 | -73
CCCC(=O)n1nc(-c2ccc(Cl)cc2)nc1SC | 0 | -2 | 78* | 4 | -7
OCc1ccccc1-c1ccc2nccn2c1 | · | · | · | -11 | ·
CC(C)OC(=O)CN1C(=O)S/C(=C/c2ccc(N3CCCCC3)o2)C1=O | -5 | 93* | -1 | -417 | -55
O=C(/C=C/[C@H]1O[C@@H](n2cnc3c(NC(=O)c4ccccc4)ncnc32)[C@H](O)[C@@H]1O)NCCCN1CCCC1=O | · | · | · | 3 | ·
CCOC(=O)C1=C(O)/C(=C/c2ccc(-c3ccccc3C(=O)O)o2)SC1=Nc1ccc(C)cc1 | -35 | 1 | 4 | -98 | -19
O=C1C(CCc2ccccc2)ON=C(c2cnccn2)N1Cc1ccc(F)cc1 (configuration not stated) | · | · | · | 7 | ·
OC(c1ccc(Cl)c(F)c1)c1ncc(-c2cccc(C(F)(F)F)c2)[nH]1 (configuration not stated) | · | · | · | -7 | ·
CC1(C(=O)NCc2cccc3ccccc23)CCN1C(=O)Cc1ccc(-c2ccccc2)cc1 (configuration not stated) | · | · | · | 7 | ·
CCOC(=O)c1c(-c2ccccc2)csc1NC(=O)/C(C#N)=C\c1ccc(O)c(OC)c1 | -7 | 40* | -1 | i | -64
COc1cc(/C=C2\SC(=Nc3ccc(Cl)c(C(=O)O)c3)NC2=O)c(Br)c(Br)c1O | -92 | 70* | -55 | -482 | -135
COc1ccc(C(=O)Nc2cc(C(C)=O)c(/C=C/N(C)C)oc2=O)cc1 | -2 | 22 | 1 | -125 | -35
CCN(CC)c1ccc(/C=C2/SC(=O)N(C(C)C)C2=O)o1 | -124 | 155* | -9 | -172 | -114
CC(OC(=O)/C(C#N)=C/c1ccc(N(C)C)cc1)C(=O)N(C)Cc1ccccc1 (configuration not stated) | -9 | 30* | 3 | -255 | -48
COC(=O)c1cccc(CN2C(=O)C(C)Oc3ccc(C)cc32)c1 (configuration not stated) | · | · | · | -8 | ·
Cc1ccc2c(c1C)NC(C(=O)O)C1CC=CC21 (configuration not stated) | 7 | -17 | 3 | -6 | 16
O=C(NC(Sc1ccc(Cl)cc1)C(=O)O)c1ccccc1 (configuration not stated) | · | · | · | -2 | ·
Cc1ccc(C2C(C#N)=C(N)SC(N)=C2C#N)c(C)c1 | -24 | 81* | -4 | -421 | -124
